This passage reports fold change and outcome results from PubChem BioAssay AID1259240 (Keith Lab, Institute of Cancer Science, University of …, 2017).

SMILES strings stand for the structures. A number with no mark means an inactive call. Activity calls are given as the source filed them. Rule as the data show it: active = fold change mostly below about -2 (no sharp cut-off); inactive = mostly above about -1.8.

The test is described as follows: TERT promoter activity modulators, primary screen, cell-based, luciferase reporter, human (AID 1259240). Conditions: A2780 TERT promoter luciferase reporter, 16 h; at 20 µM, fold versus average of vehicle-only wells.
For `c1ccc(-c2nnc3ccc(NCCCN4CCc5ccccc5C4)nn23)cc1`, the fold change was -1.21. Same read-out and setting: in the case of `COc1cc(-c2nc3s/c(=C\c4cccs4)c(=O)n3n2)cc(OC)c1OC` it was 1.19; in that of `CCN(CC)S(=O)(=O)c1ccc2c(c1)N(CC(=O)NC1CC1)C(=O)CO2`, -1.73; in that of `NC(=O)C1CCN(C(=O)CCCc2nnc3n4nc(-c5ccccc5)nc4c4ccccc4n23)CC1`, -1. Take `CN1C(=O)/C(=C/c2cn(CC(N)=O)c3ccccc23)c2ccccc21`: the fold change was 1.5. Consider `COc1ccc(C2CC(=O)Nc3cc(OC)cc(OC)c32)c(OC)c1` (centres undefined), for which the fold change was -1.41. As for `Cc1nn(-c2nc3ccccc3[nH]2)c(=O)c2ccccc12`, the fold change is -14.7 (active). For `Cc1ccn(CN2CCN(Cn3ccc(C)n3)C2=S)n1`, the fold change was 1.29. Turning to `Cc1cc(Oc2ccccc2)nc(SCC(N)=O)n1`, the fold change was 1.5. For `COc1cccc2cc(S(=O)(=O)c3ccccc3)c(=O)oc12`, the fold change was 1.83. In the case of `Cc1cc(NS(=O)(=O)c2ccc(NC(=O)[C@@H]3CCCC[C@@H]3C(=O)O)cc2)no1`, the fold change is -1.94.

In the case of `COc1cc(NC(=O)Nc2ccc3snnc3c2)cc(OC)c1OC`, the fold change is -1.49.

For `CCc1cccc2c1NC(=O)C2(O)CC(=O)c1cccs1` (centres undefined), the fold change is 1.14.

Consider `CCOC(=O)c1ccc(N2C(=O)c3n[nH]c(-c4ccco4)c3C2c2ccc(C)cc2)cc1` (centres undefined), for which the fold change is -2.14 (active). For the molecule `CCC(Sc1nnc(-c2c[nH]c3ccccc23)n1CCOC)C(=O)OC` (centres undefined), the molecule was called inactive.

As to `Cc1cccc2nc(COc3ccc(Cl)cc3)cn12`, the fold change is -4.52 (active). Turning to `CCOC(=O)C1CCN(c2cc(C)c(C#N)c3nc4ccccc4n23)CC1`, the fold change is -2.16 (active).

Regarding `CC1CCC[C@@H](C)N1C(=O)Cc1ccc(NC2=NC3CS(=O)(=O)CC3S2)cc1` (some centres undefined), the fold change is -1.64. As to `Cn1c(=O)c2c(SCC(=O)N3CCCc4ccccc43)nc(-c3ccco3)nc2n(C)c1=O`, the fold change was 1.45. With `CCOc1ccc(C2CC(=O)Nc3cc4c(cc32)OCO4)cc1Cl` (centres undefined), the fold change is -1.12. For `CCOC(=O)CSc1nnc(-c2c[nH]c3ccccc23)n1CCOC`, the outcome was inactive. Take `Cc1nc2c(-c3ccc(F)cc3)c(C)nn2c(C)c1CCC(=O)NC(C)C`: the fold change was -1.28. With `O=C(CCSc1nc(-c2ccc3c(c2)OCO3)cc(C(F)(F)F)n1)N1CCCCC1`, the fold change was -1.15. The same measure, in the same setting: in the case of `CC(C)CCNC(=O)C1CCC(CNS(=O)(=O)c2cccc3nsnc23)CC1` (centres undefined) it was -1.62; in that of `CCOC(=O)c1nnn(-c2nonc2N)c1CNc1ccc(F)cc1`, 1.3; in that of `Cc1noc(C(=O)Nc2cccnc2Cl)c1Cl`, 1.48. On the same count and under the same terms, in the case of `Cc1c(/C=C2/SC(=S)N(CC(=O)O)C2=O)c2ccccc2n1C` it was 1.33; in that of `CN1CCN(C(=O)c2ccc3c(Cl)c4c(nc3c2)CCC4)CC1`, 1.03. For `CCCCCNC(=O)c1ccc(NC2=NC3CS(=O)(=O)CC3S2)cc1` (centres undefined), the fold change is 1.22. For `CN1CCc2c(sc3c2C(=O)NC(c2cccc(Cl)c2Cl)N3)C1` (centres undefined), the fold change was -1.43. Same read-out and setting: then `CC1CCCCC1NC(=O)CN(C)S(=O)(=O)c1ccc2c(c1)CCC(=O)N2` (centres undefined), with 1.04; and `Cc1ccc(-c2cc(N)n(S(=O)(=O)c3cccc4nsnc34)n2)cc1`, with -1.42; and `Nc1ccc(-c2nc3cc(N)c(Cl)cc3[nH]2)cc1`, with -4.84 (active). On the same count and under the same terms, then `COc1ccc(C2CC(c3cccs3)=NN2C(=O)CSc2ncnc3ccccc23)cc1` (centres undefined), with 1.14. For the molecule `CC1CCCC(NC(=O)CC(C)(C)CC2=NS(=O)(=O)c3ccccc3N2)C1C` (centres undefined), the fold change was 1.01. Take `CC1CCCN(C(=O)c2ccc3c(=O)n4c(nc3c2)CCCCC4)C1` (centres undefined): the fold change is 1.14.

As for `O=C(NC1CCCCCC1)C1CCC(CNc2c(NC3CCCCC3)c(=O)c2=O)CC1` (centres undefined), the fold change is -1.28. Same read-out and setting: then `COCCCNc1nc2c(-c3ccccc3)nnn2c2ccccc12`, with 1.02; and `Cc1ccc(Cl)cc1N1C(=O)Nc2ccccc2N1O`, with -1.07.
